Only a selection was taken, and hits are over-represented in it overall.
PLAP activator = activators of human placental alkaline phosphatase. activation fold at 20 µM. purified PLAP enzyme, luminescent substrate read-out; hits give high values. P05187. 1.2% of 96,000 active; in the data active means activation fold above about 2
Target sequence (P05187 whole entry, looked up): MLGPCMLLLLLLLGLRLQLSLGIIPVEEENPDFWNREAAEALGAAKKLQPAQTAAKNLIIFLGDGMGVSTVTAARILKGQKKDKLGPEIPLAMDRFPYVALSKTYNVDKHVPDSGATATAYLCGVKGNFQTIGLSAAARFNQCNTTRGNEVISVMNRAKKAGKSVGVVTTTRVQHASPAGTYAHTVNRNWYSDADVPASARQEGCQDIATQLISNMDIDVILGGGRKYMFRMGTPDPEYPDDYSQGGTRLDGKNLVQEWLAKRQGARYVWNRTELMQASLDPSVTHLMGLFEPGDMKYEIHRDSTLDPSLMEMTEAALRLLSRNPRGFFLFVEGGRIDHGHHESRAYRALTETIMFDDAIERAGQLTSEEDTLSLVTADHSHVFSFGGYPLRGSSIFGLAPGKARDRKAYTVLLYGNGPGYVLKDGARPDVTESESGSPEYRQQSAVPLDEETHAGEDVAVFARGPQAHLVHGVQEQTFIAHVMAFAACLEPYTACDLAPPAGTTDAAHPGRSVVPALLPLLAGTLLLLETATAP
TNAP act DEA = activates human TNAP at intermediate phosphate acceptor concentration; purified TNAP, CDP-star luminescence, 100 mM DEA, 30 min; hits give high values; scale: 0 levamisole-inhibited, 1 vehicle-only enzyme; activation factor at 20 µM; 64,000 tested, under 10 active;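 active means activation factor of at least 2 at 20 µM, relative to controls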
DAT uptake mod = human DAT dopamine uptake with cocaine, either direction; LLC-PK1 hDAT cells, [14C]-dopamine uptake with cocaine IC80; actives deviate in either direction; B-score at 10 µM; 1.3% of 110,000 active; AID 449768;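 active means Z score or B-score, a plate-position-corrected score, falls beyond the plate's 99.7% confidence bounds, in either direction; inactive means both scores lie inside the 99.7% bounds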
Calb biofilm kill = kills Candida albicans biofilms; C. albicans biofilm + clotrimazole, Alamar Blue; inhibition, % at 6 µM; 0.14% of 85,000 active; AID 834;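 active means inhibition above 20%; inactive means inhibition below 20%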;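 further: preformed 24 hr biofilms exposed to compound for 48 hr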
D1 mod = allosteric modulators of human D1 dopamine receptor | 5.9% of 58,000 active | P21728 | AID 641 | HEK293 D1, CRE-luciferase, dopamine EC30 potentiation; actives deviate in either direction | B-score at 10 µM;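 active means luminescence count or its row- and column-corrected plate score outside the 99.7% band of the plate's sample wells, on either side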
HePTP inhibitor = blocks human HePTP tyrosine phosphatase; 0.64% of 110,000 active; recombinant HePTP phosphatase activity, OD absorbance; P35236; AID 521; inhibition, % at 20 µM; in the data active means inhibition above about 50%
A number is an active result; – = inactive; · = not tested or not shown.

SMILES	PLAP activator	TNAP act DEA	DAT uptake mod	Calb biofilm kill	D1 mod	HePTP inhibitor
COc1cc2c(cc1NC(=O)CC(C)=O)oc1ccccc12	·	·	·	·	·	–
CC(C)(C)c1cc(NC(=O)COC(=O)C2CC2)n(-c2ccccc2)n1	–	–	–	–	–	–
Cc1ccc2nc(SCC(=O)N(CC(C)C)c3c(N)n(CC(C)C)c(=O)[nH]c3=O)[nH]c2c1	2.3	·	–	–	·	·
Cc1ccc2cc(C#N)c(NCc3ccco3)nc2c1	–	–	–	–	6.68	–
COc1ccc(F)cc1CN1CCN(c2cc(C)nc3c4c(C)cc(C)nc4nn23)CC1	–	–	–	–	–	–
N#CSCCCCCCOc1cccc(Cl)c1	·	·	·	·	·	–
COc1cc2nc(CN(C)CC(=O)Nc3ccc(N4CCOCC4)cc3)[nH]c(=O)c2cc1OC	2.3	–	·	–	–	–
COc1cccc(NC(=O)/C=C(\C(=O)O)c2ccc(Cl)cc2)c1	·	·	·	·	·	–
O=C(COc1ccc(Cl)cc1Cl)N(Cc1ccco1)C1CCS(=O)(=O)C1 (stereo not drawn)	–	–	2.94	–	–	–
CCC(C(=O)OCC(=O)Nc1c(C)n(C)n(-c2ccccc2)c1=O)c1ccccc1 (stereo not drawn)	–	–	–	–	–	–
CCN(CC)c1ccc(NC(=O)/C=C\c2ccccc2Cl)cc1	–	·	–	·	·	104
COc1cc2[nH]c3c(N4CCN(c5ccccn5)CC4)ncnc3c2cc1OC	–	–	–	–	-4.8	–
COc1cc(/C=C2\C(=O)N(c3cccc(C(=O)O)c3)N=C2C)ccc1O	·	·	·	·	·	–
Cc1nc2ccccc2c2oc(C(=O)Nc3ccc4c(c3)OCCO4)cc12	–	–	–	–	-2.5	–
Clc1ccc(Cn2ncc3c(N4CCOCC4)ncnc32)cc1	–	–	–	–	–	–
COc1ccc(-c2cn3cccnc3n2)cc1NC(=O)CC(C)C	–	–	–	·	–	–
O=C(NCc1ccco1)c1cc(-c2ccccc2)nn1CC1CC(c2cccnc2)=NO1 (stereo not drawn)	·	·	2.1	·	·	·
O=C1NC(=S)N/C1=C/c1cccc(O)c1	·	·	·	·	·	–
COc1ccc(C(=O)Nn2cc3c(c2-c2ccccc2)c(=O)n(C)c(=O)n3C)cc1	–	–	–	–	–	–
CCOC(=O)c1ccc(-n2[nH]c(-c3ccccc3)cc2=O)cc1	–	–	–	–	–	–
CCOc1ccc(OCC)c(NC(=O)Nc2ccc3c(c2)N(C)C(=O)CS3)c1	–	·	1.9	–	·	·
c1ccc2c(CCNc3ncnc4nc[nH]c34)c[nH]c2c1	–	–	–	–	-5.5	–
COc1ccc2nc(NC(=O)C(NS(=O)(=O)c3cccc4nsnc34)C(C)C)sc2c1 (stereo not drawn)	2.1	·	·	·	·	·
Cc1cc(Cl)cc2c1NC(=O)[C@]21[C@@H]2C(=O)N(Cc3ccccc3)C(=O)[C@@H]2[C@@H]2CCCN21	–	–	3.65	–	–	–
O=C(Nc1cccc(F)c1)/C(=C\c1cccs1)NC(=O)c1cccs1	·	·	·	·	·	–
SMILES	PLAP activator	TNAP act DEA	DAT uptake mod	Calb biofilm kill	D1 mod	HePTP inhibitor
CN(C(=O)COc1ccc(Cl)cc1Cl)C1CCS(=O)(=O)C1 (stereo not drawn)	·	·	·	·	·	–
O=C(c1ccccn1)N(Cc1cc2ccccc2[nH]c1=O)C1CCCCC1	–	–	2.9	–	–	–
COc1ccc(S(=O)(=O)N2CCc3ccccc3C2)cc1OC	–	·	–	–	·	·
CNc1ccc2c(O)cc(S(=O)(=O)O)cc2c1	·	·	·	·	·	54
Cc1sc(NC(=O)c2ccc(Cl)cc2Cl)nc1C12CC3CC(CC(C3)C1)C2	·	·	·	·	·	–
S=c1[nH]nc(Cc2ccccc2)n1Cc1ccco1	2.1	–	–	–	–	–
COC(=O)Cc1cc(=O)[nH]c(/N=C(\N)Nc2ccc(C)cc2)n1	2.1	·	–	–	·	·
COCc1cc(=O)[nH]c(/N=C(\N)Nc2ccc(Oc3ccccc3)cc2)n1	–	–	–	–	–	–
Cc1c(-n2cc(C(=O)O)c(=O)c3cc(F)c(N4CCCC4)c(F)c32)c(=O)n(-c2ccccc2)n1C	–	–	–	–	2.7	–
COc1cccc(-c2cc(C(=O)O)c3cc(Br)ccc3n2)c1	·	·	·	·	·	–
CC(C)N(C=O)C1(C(=O)NC2CCCCC2)CCCCC1	–	–	–	–	-3.31	–
CCOC(=O)C(=O)Nc1sc2c(c1C(=O)OCC)CC(C)(C)OC2	·	·	·	·	·	–
CCCCCC(=O)N/N=C(\C)c1ccccn1	2.4	·	–	·	·	·
CCOC(=O)c1cccc(NC(=O)c2c(OC)cccc2OC)c1	·	·	·	·	·	–
Cn1c(SCc2c(F)cccc2Cl)nnc1-c1cccs1	–	–	2.3	–	–	–
Cc1ccc(S(=O)(=O)N2CCC(C(=O)NCCN3CCCCCC3)CC2)cc1	2.1	–	–	–	–	–
Cc1cc(C)c(N2C(=O)c3ccccc3C2=O)c(C)c1	·	·	·	·	·	–
O=C(CSc1nc2ccccc2s1)N1CCN(C(=O)c2ccco2)CC1	–	–	–	–	–	–
CCOC(=O)/C(C(=O)Nc1ccccc1Cl)=C1/NC(C)(C)Cc2ccccc21	–	·	2.8	·	·	·
CC(C)Cn1c(N)c(C(=O)COC(=O)c2cc(-c3ccccc3)nc3ccccc23)c(=O)n(C)c1=O	·	·	2.5	·	·	·
Cc1nnc(SC(=O)N2c3ccccc3Sc3ccccc32)s1	–	–	–	·	-3.3	–
Cc1cc(C)c2c(n1)nn1c(NCCCn3ccnc3)cc(C)nc21	2.5	–	·	–	–	–
Cc1ccc(N2CC(C(=O)Nc3cccc(Cl)c3)CC2=O)cc1 (stereo not drawn)	·	·	·	·	·	–
CC(O)(CS(=O)(=O)Cc1ccccc1)C(=O)Nc1ccc(C(F)(F)F)cc1 (stereo not drawn)	–	·	–	·	·	·
CCCCC(=O)Nc1nc(C)c(-c2csc(Nc3ccccc3OC)n2)s1	–	·	2.8	·	·	·
SMILES	PLAP activator	TNAP act DEA	DAT uptake mod	Calb biofilm kill	D1 mod	HePTP inhibitor
Cc1nc(NC(=O)c2ccccc2)sc1-c1csc(Nc2ccc(Cl)cc2Cl)n1	–	·	2.39	·	·	·
CCN(CC)c1ccc(/C=C2/C(=O)NN(c3ccc(C)cc3)C2=O)c(O)c1	·	·	·	·	·	61
COC(=O)c1ccc(NC(=O)Nc2ccc(F)cc2)cc1	–	–	–	–	-3.7	–
COc1ccccc1OCC(O)Cn1c(=N)n(CCN2CCCCC2)c2ccccc21 (stereo not drawn)	–	·	–	–	-2.5	·
O=C(O)c1cn(-c2ccccc2)nc1-c1ccncc1	–	–	–	–	·	–
Cc1ccc(C(=O)O)cc1S(=O)(=O)N1CCSCC1	–	–	-9.1	–	–	–
CCN1CCN(c2ccc(NC(=O)c3cccc(OCc4ccccc4)c3)cc2)CC1	–	·	–	–	·	·
O=C(Oc1c(Br)cc(Br)cc1/C=N/NC(=O)c1ccccn1)c1ccc2c(c1)OCO2	·	·	·	·	·	–
CCOC(=O)c1[nH]c(=O)[nH]c1CSc1nc(C)cc(C)n1	2.2	–	–	–	–	–
COc1ccc(C(=O)Nc2ccc3c(c2)nc2n3CCSC2)cc1	–	–	–	–	–	–
CCOC(=O)C1=C(C)NC(=S)NC1c1cc(C(C)C)c(OC)cc1C (stereo not drawn)	·	·	·	·	·	–
CCOc1ccc(N(CC(=O)NCCCOC)S(=O)(=O)c2ccc(SC)cc2)cc1	·	·	·	·	·	–
COC(=O)C1C(O)=C(C(C)=NC(C)C)C(=O)CC1(C)C (stereo not drawn)	·	·	·	·	·	–
CCN(CC)c1ccc(NC(=O)c2ccco2)cc1	–	–	–	–	-3	–
Cc1ccc(S(=O)(=O)Nc2cc(C)c(O)c(Sc3ncn[nH]3)c2)cc1	·	·	·	·	·	–
O=C(Nc1ccc(N2CCN(C(=O)c3ccco3)CC2)cc1)c1cccs1	–	–	–	–	–	–
